# AID923: qHTS Assay for Allosteric/Competitive Inhibitors of Caspase-1: Spectroscopic Profiling in AFC Spectral Region; compound fluorescence, AFC spectral region (405/520 nm); Potency, µM (top dose mostly 57.5 µM), inactives show top-dose fluorescence increase, most hits filed as activators; 75,000 compounds, 1.1% hits; AID 923, 2007; further: potency means the concentration at half of the fitted maximal effect; 0% is about no effect
#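 Baseline compound fluorescence (AFC region, 405 nm ex/520 nm em) taken from the intercept of kinetic reads with 50 nM caspase-1 and 5 uM Ac-WEHD-AFC; normalized to an on-plate AFC standard curve; compounds titrated up to 57 uM.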
# A350 fluor: A350 region autofluorescence | Compound autofluorescence, 340/450 nm, Alexa 350 dye-equivalents; hits give high values | max dye-equivalent concentration, M | 59,000 compounds, 11% hits | AID 590; in the data active means max dye-equivalent concentration above about 10 nM; inconclusive means mostly about 1.1 nM to 9.6 nM
# HSD17B inhib: blocks hydroxysteroid 17-beta dehydrogenase activity. Q99714. recombinant HSD17B10, NADH fluorescence kinetic. Potency, µM (top dose mostly 57.1 µM), for the others: at the top dose activity change, negative = inhibition, hits mostly inhibitors. 75,000 compounds, 7.6% hits;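 further: the protocol describes HADH2 (HSD17B10) and not the HSD17B4 of the title; potency means the concentration at half of the fitted maximal effect; on the % scale 0 is the no-effect control and ±100 the full control effect; nearly all actives have a fitted effect of over 70% in size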
#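 His-tagged E. coli-expressed HADH2 at 20 nM in 100 mM Tris-HCl pH 9.0 with 0.01 % Tween-20, preincubated 15 min with compound at room temperature. Reaction with 1 mM NAD+ and 90 uM beta-hydroxybutyryl coenzyme A; NADH fluorescence (360/450 nm) read kinetically over 4 min, last minus first point.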
# CRE Fsk mod: modulators of forskolin-stimulated CRE signaling in CHO cells; 71,000 compounds, 2.5% hits; CHO CRE-bla reporter (cAMP response element driving beta-lactamase), forskolin EC10, beta-lactamase ratio; AID 662; Potency, µM (doses to about 38.2 µM), without a hit: at the top dose activity change, negative = inhibition, hits mostly activators; active means well fitted activation curve with a large enough effect in the signal ratio, with a control signal flat, not every such curve was filed as active; inconclusive means small, poorly fitted or top-dose-only effect, or effect the other way, or a change in a side signal; the % refers to the signal ratio; further: potency means the concentration at half of the fitted maximal effect; % of control where 0% means no effect
#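 Titrated compounds plus EC10 NKH 477 on CHO CRE-bla cells, 3 h, 37 °C. CCF4, 2 h RT. Ratio 460/530 nm → AC50.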
# HADH2 inhib: inhibitors of human HADH2 dehydrogenase. 73,000 compounds, 3.4% hits. AID 886. recombinant HADH2, NADH fluorescence, beta-hydroxybutyryl-CoA. Q99714. Potency, µM (doses to about 57.1 µM), for inactives: at the highest dose activity change, negative = inhibition, hits mostly inhibitors; further: potency means the concentration at half of the fitted maximal effect; on the % scale 0 is the no-effect control and ±100 the full control effect; nearly all actives have a fitted effect of over 60% in size
# Target sequence (Q99714 whole entry, looked up, one chain of several): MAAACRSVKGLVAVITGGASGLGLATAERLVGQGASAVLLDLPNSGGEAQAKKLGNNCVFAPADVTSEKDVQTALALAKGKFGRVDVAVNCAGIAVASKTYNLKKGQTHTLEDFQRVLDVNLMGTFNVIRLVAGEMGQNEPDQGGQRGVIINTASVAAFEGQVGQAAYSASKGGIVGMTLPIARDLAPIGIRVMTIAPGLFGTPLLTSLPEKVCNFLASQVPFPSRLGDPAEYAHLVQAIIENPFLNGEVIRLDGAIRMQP
#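 Read-out: 360 nm excitation, 450 nm emission, kinetic over 4 min. Conditions: His-tagged human HADH2 20 nM, pH 9.0 Tris with Tween-20, 1 mM NAD+, 90 uM beta-hydroxybutyryl-CoA.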
# 4-MU autofl: compounds fluorescent in 4-MU spectral region | compound autofluorescence, 340/450 nm, 4-MU equivalents; hits give high values | max dye-equivalent concentration, M | 59,000 compounds, 11% hits; in the data active means max dye-equivalent concentration above about 10 nM; inconclusive means mostly about 1.1 nM to 9.6 nM
#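 Compounds in 100 mM Tris, pH 8.0, incubated 15 min at room temperature, then fluorescence read at 340 nm excitation/450 nm emission. Signal converted to 4-MU dye-equivalent concentration using an on-plate six-point 4-MU standard curve.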
# * hit, by the source's call; i = inactive; ? = inconclusive; · = no result given; ! = not confirmed by another sample; [ ] = dose if it differs, or a comment. A selection: hits, their analogues and other compounds. The true share with any hit is near 14%. Unless noted, the call rests on the fitted dose curve; in most records, active means well fitted curve in the direction sought with a large enough effect; inconclusive means small, poorly fitted or top-dose-only effect, or another doubt; inactive means no such curve, though single readings can be large; an effect the other way counts as inactive or inconclusive.
SMILES,AID923,A350 fluor,HSD17B inhib,CRE Fsk mod,HADH2 inhib,4-MU autofl
Cc1ccnc(NC(=O)CCC(=O)N(CC(=O)NC2CCCCC2)Cc2ccc3c(c2)OCO3)c1,0.2%,?,4.7%,-14.5%,9.7%,i
COc1cc(NC(=O)c2ccco2)c(OC)cc1NC(=O)CSc1ncc(-c2ccc(F)cc2)[nH]1,7.3%,2.82e-08M*,31.6µM*,?,84.1%,1.75e-08M*
O=C(Nc1ccc(N2CCN(C(=O)c3ccco3)CC2)c(Cl)c1)c1cc2ccccc2o1,6.3%,1.65e-08M*,?,?,?,1.62e-08M*
Cc1noc(C)c1-c1nccc(NCc2cccs2)n1,-1.6%,i,-3.7%,?,6.5%,i
Cc1nc(N2CCC(C(N)=O)CC2)c2nnn(Cc3ccccc3)c2n1,1.8%,i,0.4%,4.9%,1.1%,i
Cc1ccc2c(c1)C1C=CCC1C(C(=O)O)N2 (centres undefined),5.8%,i,6.31µM*,-10.8%,12.6µM*,i
CCOC(=O)c1oc2ccccc2c1NC(=O)c1cccc(OC)c1OC,0.5%,1.97e-08M*,31.6µM*,3.98µM*,?,1.97e-08M*
CN1CCN(c2ncnc3ccc(-c4cccc(C#N)c4)cc23)CC1,-0.1%,i,11.3%,?,6.7%,i
c1ccc(-c2csc(Nc3nc(N4CCOCC4)nc(N4CCOCC4)n3)n2)cc1,0.3%,·,3.5%,2µM*,8.2%,·
COc1cccc(Cn2cccc(NC(=O)NC3CCCCC3)c2=O)c1,7.5%,?,25.1µM*,-3.6%,-19.1%,i
CCOC(=O)c1c(N)ssc1=S,2.1%,·,?,9.4%,1.26µM*,·
CC(=O)Nc1nc2c(c3c1c(=O)oc1ccccc13)CC(C)CC2 (centres undefined),1.9%,2.27e-07M*,-2.0%,?,?,2.31e-07M*
COc1ccc2c(CSc3nc4nc(C)cc(C)n4n3)cc(=O)oc2c1,0.8%,?,?,10µM*,85.8%,?
C1CCN(CC[C@@H]2CCCCN2)CC1,0.8%[11.5 µM],i,3.6%[11.4 µM],4.7%[7.6 µM],4.8%[11.4 µM],i
COc1ccc(-c2nc3cccc(C)n3c2NCc2ccco2)cc1OC,9.2%,1.21e-07M*,?,9.5%,25.1µM*,1.37e-07M*
COC(=O)NC(c1cccs1)C(C(C)=O)C(=O)OC (centres undefined),-2.7%[11.5 µM],·,1.5%[11.4 µM],·,-14.5%[11.4 µM],·
COc1cc(NC(=O)c2cc3ccccc3o2)c(OC)cc1Br,3.3%,·,?,·,-20.5%,·
Cc1cc(C)n2cc(CSc3nc4cc(Cl)ccc4o3)nc2n1,-0.4%,?,?,?,?,i
Cc1ccc(-c2cnc(-c3ccncc3)o2)cc1,11.4%,·,25.1µM*,?,1.58µM*,·
Cc1ccc2c(c1)cc(CN(Cc1ccco1)C(=O)COc1ccccc1)c1nnnn12,1.7%,i,31.6µM*,2.7%,-1.3%,i
CCc1oc2ccccc2c1C(=O)c1cc(Br)c(O)c(Br)c1,-1.1%[11.5 µM],?,12.6µM*!,?,4.1%[11.4 µM],?
CCC(C(=O)C(C)C(O)C(C)CCc1ccc(C)c(O)c1C(=O)O)C1OC(CC)(C2CC[C@@](O)(CC)C(C)O2)CC1C (some centres undefined),-0.2%,·,3.7%,·,·,·
O=C(O)CCCC[C@@H]1SC[C@H]2NC(=O)N[C@@H]12,-3.5%,·,5.2%,·,·,·
COC(=O)N1CC=CC1(C)C(=O)O (centres undefined),0.2%,·,-1.8%,3.4%,-10.7%,·
CN(Cc1ccccc1)C(=O)CN(C1CCCCC1)S(C)(=O)=O,-0.1%,?,-24.1%,3.98µM*,11.1%,?
